Bioassay records deposited in PubChem BioAssay by National Center for Advancing Translational Sciences (NCATS).
This is a sample that favours compounds with a hit; in the whole collection about 8.2% have one here.
MCF10A rerep: A quantitative high throughput screen for small molecules that induce DNA re-replication in MCF 10a normal breast cells. MCF 10A DNA re-replication, Hoechst nuclear intensity, 48 h. Potency, µM (titrated, usually from 46.1 µM), without a hit: at the top dose activity, positive = re-replication, actives largely listed as activators. 2.9% of 350,000 active; also: % of control where 0% means no effect; nearly all actives have a fitted effect of over 50% in size
ELG1 repair inh: qHTS screen for small molecules that inhibit ELG1-dependent DNA repair in human embryonic kidney (HEK293T) cells expressing luciferase-tagged ELG1 | HEK293T ELG1-luciferase reporter, luminescence, 16 h; DNA damage induced by 5-fluorouridine | Potency, µM (top dose mostly 46.1 µM), for inactives: top-dose activity change, negative = inhibition, most hits filed as inhibitors | 2.3% of 330,000 active; also: % is scaled to controls: 0 for no effect and ±100 for the full control effect; nearly all actives have a fitted effect of over 55% in size
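Cells (2,000 per well) received 5-fluorouridine plus test compound or DMSO and were incubated 16 hr at 37 °C, 5% CO2. Luciferase activity was read by luminescence 30 min after ONE-Glo addition; signal suppression marked inhibition of damage-induced ELG1 function.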
SW480 rereplic: A quantitative high throughput screen for small molecules that induce DNA re-replication in SW480 colon adenocarcinoma cells. 1.8% of 340,000 active. AID 624297, 2012. SW480 DNA re-replication, Hoechst DNA content imaging, 48 h. Potency, µM (doses to about 46.1 µM), without a hit: at the highest dose re-replication activation, actives largely listed as activators; also: % of control where 0% means no effect; nearly all actives have a fitted effect of over 55% in size
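SW480 cells exposed to compounds for 48 hr at 37 C, 5% CO2, then Hoechst-stained 40 min. Nuclear DNA content imaged by fluorescence scanning (405 nm excitation, 500-530 nm emission); re-replication scored as increased high-intensity nuclei.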
KB-V1 cytotox: qHTS assay for MDR1-selective chemotherapeutics: Primary screen using the drug-selected MDR subline cells KB-V1; Potency, µM (highest dose often 46.1 µM), actives largely listed as cytotoxic; 3.4% of 400,000 active; KB-V1 MDR cells viability, CellTiter-Glo, 72 h; also: % is scaled to controls: 0 for no effect and ±100 for the full control effect; nearly all actives have a fitted effect of over 60% in size
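Cells of the MDR subline KB-V1 are plated, dosed with compound at multiple concentrations, and incubated 72 h at 37 degrees C; CellTiter-Glo is then added and luminescence read after 10 min.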
KB-3-1 tox: qHTS assay for MDR1-selective chemotherapeutics: Primary screen using the parental adenocarcinoma cell KB-3-1 | KB-3-1 viability, CellTiter-Glo ATP luminescence, 72 h | Potency, µM (doses to about 46.1 µM), hits mostly cytotoxic | 1.4% of 400,000 active; also: % is scaled to controls: 0 for no effect and ±100 for the full control effect; nearly all actives have a fitted effect of over 60% in size
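Luminescent ATP read-out (CellTiter-Glo) measures survival of drug-naive KB-3-1 cells after 72 h compound exposure at 37 °C. Titration series was screened from lowest to highest concentration, with DMSO vehicle plates as background controls.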
An asterisk follows results filed as active; i = inactive; ? = inconclusive; · = no result given; ! = repeats disagree. Calls follow the shape of the dose curve; as a rule, active = well fitted curve in the direction sought with a large enough effect; inconclusive = small, poorly fitted or top-dose-only effect, or another doubt; inactive = no such curve, though single readings can be large; an effect the other way counts as inactive or inconclusive. Potency is read from the fitted curve at half-maximal effect.

SMILES | MCF10A rerep | ELG1 repair inh | SW480 rereplic | KB-V1 cytotox | KB-3-1 tox
CC(=O)NC(c1cc(Cl)c2cccnc2c1O)C(C)C (stereo not drawn) | -51% | -25% | ? | ? | i
CCOC(=O)c1c(N/C=C(\C#N)c2nc(-c3ccc(OC(C)=O)cc3)cs2)sc2c1CCC2 | 3% | · | ? | i | i
Cc1cc(=O)n2[nH]c(-c3ccc(C(C)(C)C)cc3)cc2n1 | ? | ? | 9% | 15µM* | ?
Cc1nc2ccccc2cc1OCc1ccc(Cl)cc1 | ? | ? | 1% | 1.8µM* | 2.6µM*
O=C(NCc1ccccc1)c1csc(-c2cccnc2)n1 | 6% | 5.8µM* | -2% | i | i
C=CCNC(=O)C1CC1(c1cccc(C)c1)c1cccc(C)c1 (stereo not drawn) | 4% | · | -20% | ? | i
CCOC(=O)/C=C/C(=O)Nc1ccccc1-c1ccccc1NC(=O)/C=C/C(=O)OCC | 5.8µM* | ? | 4.6µM* | i | ?
Cc1[nH]n(-c2ccc(Cl)cc2)c(=O)c1C(=O)c1ccccc1 | 4.6µM* | -4% | -20% | 13µM* | 13µM*
CC(=O)Nc1ccccc1-c1nc2ccccc2n(CC(=O)Nc2ccc(C)c(Cl)c2)c1=O | · | · | · | i | i
Cc1cc(C(=O)CN2CCN(CC(=O)Nc3cccc(F)c3)CC2)c(C)n1C1CC1 | -6% | -7% | -2% | 10µM* | i
COn1c(SCc2cccc(Cl)c2)nc2ccccc2c1=O | 18% | 16% | 1% | 16µM* | ?
Cn1c(=O)c2c(nc(OCc3cccnc3)n2Cc2c(F)cccc2Cl)n(C)c1=O | 1% | 0% | 0% | ? | i
Cc1c(C(=O)OCC(C)C)[nH]c2c1C(=O)CC(c1ccco1)C2 (stereo not drawn) | 18µM* | ? | 0.52µM* | ? | i
CCOC(=O)/C=c1\s/c(=C\c2ccccc2C)c(=O)n1CC(=O)NCc1ccc2c(c1)OCO2 | ? | -27% | ? | 3.3µM* | i
COCCNC(=O)c1c(N)n(-c2ccccc2)c2nc3ccccc3nc12 | ? | ? | 21µM* | i | i
O=C(NCc1ccco1)c1cc2sccc2n1Cc1ccccc1 | -4% | -3% | 15% | 16µM* | i
COc1cc(-c2nc3c(c(C)nn3-c3ccccc3)c3cc(OC)c(OC)cc23)ccc1O | 13µM* | 18µM* | 16% | ? | ?
Cc1[nH][nH]c(=O)c1C(c1c(C)[nH][nH]c1=O)c1cn(C)c2ccccc12 | 3% | 1% | 25% | i | i
Cc1ccc(C(C)C)c(OCC(=O)Nn2c(=O)[nH]c3ccccc3c2=O)c1 | 0% | -15% | -2% | 21µM* | i
Cc1ccc2[nH]c3c(N4CCOCC4)ncnc3c2c1 | 10% | -20% | -6% | i | i
CC1CCN(S(=O)(=O)c2cn(CC(=O)Nc3ccc(F)cc3)c(=O)c3ccccc23)CC1 | · | · | · | i | i
COc1cccc(NC(=O)CN(C)C(=O)C23CC4CC(CC(Cl)(C4)C2)C3)c1 | 28% | -26% | -18% | i | i
c1ccc(-c2nnc(N3CCOCC3)nc2-c2ccccc2)cc1 | 23% | -9% | 2% | i | i
C=CCn1c(=O)[nH]c2cc(C(=O)N3CCN(c4cccc(Cl)c4)CC3)ccc2c1=O | 17% | ? | 11% | 12µM* | ?
O=C(Nc1ccc(F)c(Cl)c1)c1cc(C2CCCCN2C(=O)CCc2ccccc2)on1 (stereo not drawn) | · | · | · | i | i
